# Active and inactive are the calls of the source. The calls were made as follows: active = hit-call score of the fitted dose curve at least 0.9, where 1 is the maximum; inactive = score below 0.9.
# Read-out: Interleukin 6 Receptor (IL6R), IL6R (gene 3570)
# Test: LTEA_HepaRG_IL6R: Life Technologies and Expression Analysis (LTEA) Assay for Interleukin 6 Receptor (IL6R) using HepaRG (AID 2283510);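 as to AC50: differentiated human HepaRG liver cells in serum-free induction medium; TaqMan qRT-PCR signal normalized to ACTB GAPDH and POLR2A housekeeping genes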
# Conditions: mRNA level, 48 h; actives raise or lower the signal
# Method in brief: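 Cells were thawed, plated and cultured 48 h, then medium was changed to serum-free induction medium. Chemicals were added in duplicate (100 uM top, half-log steps, 0.5% DMSO) for 48 h. Lysates were analyzed by qRT-PCR for IL6R expression.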
Structure (SMILES),outcome,AC50
Cc1c(COC(=O)[C@@H]2[C@H](/C=C(\Cl)C(F)(F)F)C2(C)C)cccc1-c1ccccc1,inactive,
Nc1c(Cl)c(Cl)nc(C(=O)O)c1Cl,inactive,
CC(C)NC(=O)N1CC(=O)N(c2cc(Cl)cc(Cl)c2)C1=O,,2.86 µM (active)
Cn1c(-c2ccccc2)cc(-c2ccccc2)[n+]1C,inactive,
COC(=O)c1c(C(F)F)nc(C(F)(F)F)c(C2=NCCS2)c1CC(C)C,,12.2 µM (active)
Clc1nc(Cl)nc(Nc2ccccc2Cl)n1,inactive,
COc1cc(OC)nc(NC(=O)NS(=O)(=O)c2ncccc2OCC(F)(F)F)n1,inactive,
Cc1cc(C)nc(Nc2ccccc2)n1,inactive,
O=c1n(Cl)c(=O)n(Cl)c(=O)n1Cl,inactive,
CSC(=O)c1c(C(F)F)nc(C(F)(F)F)c(C(=O)SC)c1CC(C)C,inactive,
C=C(C)CN(CC)c1c([N+](=O)[O-])cc(C(F)(F)F)cc1[N+](=O)[O-],inactive,
CCOc1cc(C(C)(C)C)ccc1C1COC(c2c(F)cccc2F)=N1 (stereo not given),inactive,
O=C(Nc1ccccc1-c1ccc(Cl)cc1)c1cccnc1Cl,inactive,
COP(=O)(OC)O/C(C)=C/C(=O)N(C)C,inactive,
CC(C)Nc1nc(Cl)nc(NC(C)C)n1,inactive,
COP(=S)(OC)Oc1ccc([N+](=O)[O-])c(C)c1,inactive,
COP(=S)(OC)SCn1nnc2ccccc2c1=O,inactive,
C=CCOC(=O)C(C)(C)OC(=O)c1cc(-n2c(=O)cc(C(F)(F)F)n(C)c2=O)ccc1Cl,inactive,

Structure (SMILES),outcome,AC50
CNC(=O)N(C)c1nnc(C(C)(C)C)s1,inactive,
CCSC(=O)N1CCCCCC1,inactive,
CC(C)C1(C)N=C(c2ncccc2C(=O)O)NC1=O (stereo not given),inactive,
Nc1cnn(-c2ccccc2)c(=O)c1Cl,inactive,
CC(C)N1C(=O)N(c2ccccc2)CSC1=NC(C)(C)C,inactive,
COC(=O)NS(=O)(=O)c1ccc(N)cc1,inactive,
Nc1c(Cl)c(F)nc(OCC(=O)O)c1Cl,inactive,
Clc1cccc(C(Cl)(Cl)Cl)n1,inactive,
Cc1cnc(C2=NC(C)(C(C)C)C(=O)N2)c(C(=O)O)c1 (stereo not given),inactive,
CS(=O)(=O)c1ccc(C(=O)C2C(=O)CCCC2=O)c([N+](=O)[O-])c1,inactive,
O=C(O)c1c(Cl)ccc2cc(Cl)cnc12,inactive,
COC(=O)NC(=S)Nc1ccccc1NC(=S)NC(=O)OC,inactive,
CNC(=O)Oc1cccc2ccccc12,inactive,
CC(C)Oc1cccc(NC(=O)c2ccccc2C(F)(F)F)c1,inactive,
CN=C=S,inactive,
CCC(C)n1c(=O)[nH]c(C)c(Br)c1=O (stereo not given),,6.3 µM (active)
CO/N=C(/C1=NOCCO1)c1ccccc1Oc1ncnc(Oc2ccccc2Cl)c1F,inactive,

# — PubChem BioAssay (EPA / NIEHS)
